Measurements published in PubChem BioAssay (NCI).
This is part of a sample that, as a whole, favours compounds with a hit. Of some 79,000 tested, about 15% had one in any assay. Unmarked numbers belong to inactive results. Activity calls are given as the source filed them. Rule as the data show it: active = growth inhibition above about 70%; inactive = the rest.

Legend:
[1] = NCI Yeast Anticancer Drug Screen. Data for the rad50 strain (AID 155);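 also: 0% = growth of vehicle-only cultures of the same strain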; conditions: S. cerevisiae rad50 strain growth inhibition, active compounds read high
Outline: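 Relative growth inhibition (compound vs vehicle) was measured in yeast with a defined repair-gene alteration.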

[2] = NCI Yeast Anticancer Drug Screen. Data for the mec2-1 strain (AID 157); conditions: S. cerevisiae mec2-1 strain, active compounds read high
Outline: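 Readout is yeast growth inhibition, normalised to vehicle-treated controls, in the mec2-1 strain exposed to compound.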

[3] = NCI Yeast Anticancer Drug Screen. Data for the sgs1 mgt1 strain (AID 161);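 also: 0% = growth of cultures given vehicle only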; conditions: S. cerevisiae sgs1 mgt1 strain, active compounds read high
Outline: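 Growth of a repair-deficient yeast mutant was monitored after compound treatment and expressed as inhibition relative to vehicle-treated cultures.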

[4] = NCI Yeast Anticancer Drug Screen. Data for the cln2 rad14 strain (AID 165);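 also: 0% = growth equal to vehicle treated cultures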; conditions: S. cerevisiae cln2 rad14 strain, active compounds read high
Outline: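 Relative to vehicle controls, growth inhibition of compound-treated cln2 rad14 yeast was recorded.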

[5] = NCI Yeast Anticancer Drug Screen. Data for the bub3 strain (AID 167); conditions: S. cerevisiae bub3 mutant strain, active compounds read high
Outline: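 Screening used yeast with an engineered genetic alteration affecting cell cycle control. Compound-exposed cultures were compared with vehicle cultures, and reduced growth was taken as inhibition.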

[6] = NCI Yeast Anticancer Drug Screen. Data for the mlh1 rad18 strain (AID 175); conditions: S. cerevisiae mlh1 rad18 strain growth inhibition, active compounds read high
Outline: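 Test agents were incubated with a yeast strain of defined genotype (DNA damage repair defect). Inhibition of growth was derived by comparison with vehicle-exposed cultures.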

[7] = at 5.0 µM (retest, dose inferred, filed as 0.5)
[8] = at 50.0 µM (retest, dose inferred, filed as 5.0)

With `Brc1ccc(N=NN2CCCC2)cc1` the growth inhibition [1, 7] was 14%, the growth inhibition [1, 8] was 12% and the growth inhibition ([1]; at 50.0 µM) was 74% (active). The growth inhibition [2, 7] was 0%, the growth inhibition [2, 8] was 8% and the growth inhibition ([2]; at 50.0 µM) was 59.6%. For the same molecule, the growth inhibition [3, 7] was 33%, the growth inhibition [3, 8] was 33% and the growth inhibition ([3]; at 50.0 µM) was 86.4% (active). The growth inhibition [4, 7] was 36%, the growth inhibition [4, 8] was 36% and the growth inhibition ([4]; at 50.0 µM) was 68%. The growth inhibition [5, 7] was 30%, the growth inhibition [5, 8] was 37% and the growth inhibition ([5]; at 50.0 µM) was 85.6% (active). The growth inhibition [6, 7] was 7%, the growth inhibition [6, 8] was 5% and the growth inhibition ([6]; at 50.0 µM) was 86.1% (active).
For `CNc1ccc(C(=O)NC(CCCCNC(=O)OCc2ccccc2)C(=O)OC)cc1` (stereo unspecified), the growth inhibition [1, 7] was -3%, the growth inhibition [1, 8] was -1% and the growth inhibition ([1]; at 50.0 µM) was 93.8% (active). The growth inhibition [2, 7] was 1%, the growth inhibition [2, 8] was 10% and the growth inhibition ([2]; at 50.0 µM) was 95% (active). The growth inhibition [3, 7] was -18%, the growth inhibition [3, 8] was -17% and the growth inhibition ([3]; at 50.0 µM) was 97.9% (active). For the same molecule, the growth inhibition [4, 7] was -5%, the growth inhibition [4, 8] was 2% and the growth inhibition ([4]; at 50.0 µM) was 58.1%. For the same molecule, the growth inhibition [5, 7] was -4%, the growth inhibition [5, 8] was 0% and the growth inhibition ([5]; at 50.0 µM) was 95.6% (active). The growth inhibition [6, 7] was 2%, the growth inhibition [6, 8] was -9% and the growth inhibition ([6]; at 50.0 µM) was 98.6% (active).
In the case of `C/C(=N/NC(=S)Nc1cccc(Cl)c1)c1ccccn1`, the growth inhibition [1, 7] is reported as 78% (active), the growth inhibition [1, 8] is reported as 97% (active) and the growth inhibition ([1]; at 50.0 µM) is reported as 79% (active). For the same molecule, the growth inhibition [2, 7] was 91% (active), the growth inhibition [2, 8] was 97% (active) and the growth inhibition ([2]; at 50.0 µM) was 86.7% (active). The growth inhibition [3, 7] was 85% (active), the growth inhibition [3, 8] was 97% (active) and the growth inhibition ([3]; at 50.0 µM) was 87% (active). For the same molecule, the growth inhibition [4, 7] was 81% (active), the growth inhibition [4, 8] was 96% (active) and the growth inhibition ([4]; at 50.0 µM) was 88.2% (active). The growth inhibition [5, 7] was 82% (active), the growth inhibition [5, 8] was 96% (active) and the growth inhibition ([5]; at 50.0 µM) was 90% (active). The growth inhibition [6, 7] was 91% (active), the growth inhibition [6, 8] was 97% (active) and the growth inhibition ([6]; at 50.0 µM) was 90.1% (active).
With `CC(=O)O[C@H]1CC[C@@]2(C)C(CC[C@]3(C)C2CC=C2[C@@H]4CC(C)(C)CC[C@]4(C(=O)NCCN(C)C)CCC23C)C1(C)C` (stereo partly specified) the growth inhibition [1, 7] was -3%, the growth inhibition [1, 8] was 94% (active) and the growth inhibition ([1]; at 50.0 µM) was 77% (active). The growth inhibition [2, 7] was -2%, the growth inhibition [2, 8] was 98% (active) and the growth inhibition ([2]; at 50.0 µM) was 95.4% (active). For the same molecule, the growth inhibition [3, 7] was -2%, the growth inhibition [3, 8] was 98% (active) and the growth inhibition ([3]; at 50.0 µM) was 72.7% (active). It also gave a growth inhibition [4, 7] of -4%, a growth inhibition [4, 8] of 57% and a growth inhibition ([4]; at 50.0 µM) of 5.3%. For the same molecule, the growth inhibition [5, 7] was -2%, the growth inhibition [5, 8] was 87% (active) and the growth inhibition ([5]; at 50.0 µM) was -21.4%. For the same molecule, the growth inhibition [6, 7] was -2%, the growth inhibition [6, 8] was 93% (active) and the growth inhibition ([6]; at 50.0 µM) was 97.7% (active).
With `CCOC(=O)CSC(=S)N1CCOCC1` the growth inhibition [1, 7] was -3%, the growth inhibition [1, 8] was -2% and the growth inhibition ([1]; at 50.0 µM) was 37%. It also gave a growth inhibition [2, 7] of -2%, a growth inhibition [2, 8] of -10% and a growth inhibition ([2]; at 50.0 µM) of -9.1%. For the same molecule, the growth inhibition [3, 7] was -4%, the growth inhibition [3, 8] was -6% and the growth inhibition ([3]; at 50.0 µM) was -10.6%. The growth inhibition [4, 7] was -5%, the growth inhibition [4, 8] was -9% and the growth inhibition ([4]; at 50.0 µM) was -32.2%. It also gave a growth inhibition [5, 7] of -1%, a growth inhibition [5, 8] of -6% and a growth inhibition ([5]; at 50.0 µM) of -3.9%. It also gave a growth inhibition [6, 7] of -2%, a growth inhibition [6, 8] of 0% and a growth inhibition ([6]; at 50.0 µM) of -29.2%.
In the case of `CN1/C(=C/C=C/C(I)=C/C=C/C2=[N+](C)c3ccccc3C2(C)C)C(C)(C)c2ccccc21`, the growth inhibition [1, 7] is reported as 1%, the growth inhibition [1, 8] is reported as 88% (active) and the growth inhibition ([1]; at 50.0 µM) is reported as 60.5%. For the same molecule, the growth inhibition [2, 7] was 8%, the growth inhibition [2, 8] was 89% (active) and the growth inhibition ([2]; at 50.0 µM) was 50.1%. For the same molecule, the growth inhibition [3, 7] was -4%, the growth inhibition [3, 8] was 92% (active) and the growth inhibition ([3]; at 50.0 µM) was 80.6% (active). The growth inhibition [4, 7] was 8%, the growth inhibition [4, 8] was 71% (active) and the growth inhibition ([4]; at 50.0 µM) was 79.4% (active). The growth inhibition [5, 7] was -2%, the growth inhibition [5, 8] was 89% (active) and the growth inhibition ([5]; at 50.0 µM) was 76.3% (active). For the same molecule, the growth inhibition [6, 7] was -1%, the growth inhibition [6, 8] was 89% (active) and the growth inhibition ([6]; at 50.0 µM) was 84.7% (active).
In the case of `CN1CCC(/C=C/c2cccc3ccccc23)CN1` (stereo unspecified) (tested in a mixture with another compound), the growth inhibition [1, 7] is reported as 1%, the growth inhibition [1, 8] is reported as 93% (active) and the growth inhibition ([1]; at 50.0 µM) is reported as 71.5% (active). The growth inhibition [2, 7] was 18%, the growth inhibition [2, 8] was 71% (active) and the growth inhibition ([2]; at 50.0 µM) was 71.3% (active). The growth inhibition [3, 7] was -1%, the growth inhibition [3, 8] was 91% (active) and the growth inhibition ([3]; at 50.0 µM) was 79.3% (active). The growth inhibition [4, 7] was 3%, the growth inhibition [4, 8] was 27% and the growth inhibition ([4]; at 50.0 µM) was 23.2%. The growth inhibition [5, 7] was -4%, the growth inhibition [5, 8] was 52% and the growth inhibition ([5]; at 50.0 µM) was 35.9%. For the same molecule, the growth inhibition [6, 7] was -1%, the growth inhibition [6, 8] was 95% (active) and the growth inhibition ([6]; at 50.0 µM) was 81.3% (active).
